Experimental data: PubChem BioAssay (NCI)
Values joined by “and” are separate entries in the source; they are usually repeats but may differ in a detail not shown here. Identical values can stand only once. Compounds without any hit were thinned out: in the full panel of roughly 83,000, 20% have a hit.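 Cells were grown in 96-well plates and exposed to the test compound at a single concentration for 48 hours; results are reported as percent growth, with values below 10 considered active.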 Active and inactive are the calls of the source.

Test system: HL-60(TB) leukemia
Experiment: NCI-60 one-dose screen, 48 h (100 = growth as untreated, 0 = no growth, -100 = all killed)
Conditions: 10 µM unless noted

Row | SMILES | growth
1 | Cc1ccc(NC(=O)Nc2ccc(-c3cccnc3)cc2N2CCC(CO)CC2)cc1 | 13.9% (inactive)
2 | COc1ccccc1CNCCCN1C(=O)c2ccc3c4c(ccc(c24)C1=O)C(=O)N(CCCNCc1ccccc1OC)C3=O | -67.5% (active)
3 | Cc1cc(O)ccc1C1=NN(c2ccc(S(N)(=O)=O)cc2)C(=O)CC1 | 4.22% (active)
4 | O=C(O)C1C2CC3C(OC(=O)C31)C2Br (stereo unspecified) | 97% (inactive) and 103% (inactive)
5 | O=C(CC12CC3CC(CC(C3)C1)C2)NCCOCCOCCNC(=O)c1cc2c(o1)C(=O)c1ccccc1C2=O | -16% (active)
6 | CC(C)N(CCOc1cccc(-c2nc3sccn3c2-c2ccnc(S(C)(=O)=O)n2)c1)C(C)C | 80.8% (inactive)
7 | Cc1cc2c(C(C)C)c(O)c(O)c(C=NCCCCCCC(=O)O)c2c(O)c1-c1c(C)cc2c(C(C)C)c(O)c(O)c(C=NCCCCCCC(=O)O)c2c1O | 28.9% (inactive)
8 | CC1(C)CC(=O)c2cc3c(N)c(C(=O)Nc4ccc(Cl)cc4)sc3nc2C1 | 107% (inactive)
9 | Nc1c(C(=O)c2ccc(F)cc2)sc2nc3c(cc12)CCCC3 | 70.2% (inactive)
10 | Clc1ccc2c(c1)C(N1CCNCC1)=Nc1ccccc1O2 | 50.7% (inactive)
11 | O=C1CC(=NCC(=O)n2c(-c3ccccc3)nc3ccccc32)NN1 | 107% (inactive)
